Results on 7 molecules are retold here after PubChem BioAssay.

The nature of assay [1]: A549 cell viability effects, profiling panel, calcein-AM fluorescence, 48 h, basal (AID 1162). Note: test concentration not given here. Conditions: higher = more signal.
The nature of assay [2]: adipocyte viability effects, profiling panel, cell-based, 3T3-L1 adipocytes, calcein-AM fluorescence, 48 h, basal (AID 1163). Note: test concentration not given here. Conditions: 3T3-L1 adipocytes viability, higher = more signal.
A short description of assay [3]: HepG2 cell viability effects, profiling panel, calcein-AM fluorescence, 48 h, basal (AID 1164). Note: test concentration not given here. Conditions: higher = more signal.
A short description of assay [4]: MM1S cell viability effects, profiling panel, calcein-AM fluorescence, 48 h, basal (AID 1165).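 Note: viability of MM1S multiple myeloma cells under basal unstimulated conditions; test concentration not given here.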 The conditions noted are these: higher = more signal.
Assay [5] is described as follows: basal RPMI8226 viability, no added stimulus, profiling panel, cell-based, calcein-AM fluorescence, 48 h, PK04 Diversity Set (AID 1166).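 Note: cells grown under basal conditions without added stimulus; test concentration not given here.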 Conditions: RPMI8226 myeloma viability, higher = more signal.
Assay [6] can be described thus: basal HepG2 mitochondrial membrane potential changes, profiling panel, cell-based, JC-1 fluorescence, 24 h, 100 nL compound (AID 1167). Note: test concentration not given here. The conditions noted are these: higher = more signal.
Assay [7] in a line: basal 3T3-L1 adipocyte mitochondrial potential changes, profiling panel, cell-based, JC-1 fluorescence, 3T3-L1 adipocytes, 24 h, 100 nL compound (AID 1168). Note: test concentration not given here. The conditions noted are these: JC-1 mitochondrial fluorescence, higher = more signal, called active from +8 up or from −8 down.
Assay [8] in a line: basal RPMI8226 mitochondrial membrane potential changes, profiling panel, cell-based, JC-1 fluorescence, 24 h, 100 nL compound (AID 1169). Note: test concentration not given here. The conditions noted are these: RPMI8226 myeloma, JC-1 mitochondrial potential fluorescence, higher = more signal.
Assay [9] is described as follows: basal MM1S mitochondrial membrane potential changes, profiling panel, cell-based, JC-1 fluorescence, 24 h, 100 nL compound (AID 1170). Note: test concentration not given here. Conditions: higher = more signal.
Assay [10] is described as follows: A549 lung cancer cell viability effects, profiling panel, resazurin fluorescence, 24 h, PK04 Diversity Set (AID 1171). Note: test concentration not given here. Conditions: higher = more signal, called active from +8 up or from −8 down. A general note: Alamar Blue is a resazurin reagent that responds to reducing activity.
Assay [11] can be described thus: HepG2 liver cancer cell viability effects, profiling panel, resazurin fluorescence, 24 h, PK04 Diversity Set (AID 1172). Note: test concentration not given here. Conditions: higher = more signal.
Assay [12] can be described thus: basal S. cerevisiae growth modulation, no modifier, primary screen, OD600, strain BY4716, 24 h, basal condition (AID 1173). Conditions: OD600, 24 h, higher = more signal, called active from +8 up or from −8 down.
A short description of assay [13]: MM1S myeloma cell viability, profiling panel, resazurin fluorescence, basal, 24 h, PK04 Diversity Set (AID 1174).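 Note: MM1S multiple myeloma cell line; test concentration not given here.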 Conditions: higher = more signal, called active from +8 up or from −8 down.
The target of assay [14] is Dihydroorotate dehydrogenase (quinone), mitochondrial (Plasmodium falciparum (isolate 3D7)) (UniProt Q08210). Description: PfDHODH enzyme inhibitors, primary screen, biochemical, C-terminal His tag, absorbance 600 nm (AID 1175).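 Note: recombinant parasite enzyme with a five histidine tag at its C terminus; test concentration not given here.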 Conditions: DCIP absorbance 600 nm, higher = more signal, called active from +8 up or from −8 down.
Assay [15] in a line: P. aeruginosa biofilm formation inhibitors, primary screen, strain PAO1, LB-PBS medium, absorbance 600 nm (AID 1176). Note: test concentration not given here. Conditions: P. aeruginosa PAO1 growth/biofilm, A600, 12 h; higher = more signal.
Assay [16] can be described thus: S. cerevisiae RM11-1a growth modifiers, primary screen, strain RM11-1a, OD600, basal, 24 h (AID 1177).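 Note: cultures grown under basal conditions with no added stressor; test concentration not given here.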 The conditions noted are these: OD600, 24 h, higher = more signal, called active from +8 up or from −8 down.
The nature of assay [17]: E. coli acrAB mutant growth effects, primary screen, E. coli filamentation inducers, strain DRC39, OD650, 24 h (AID 1178).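 Note: growth measured as culture turbidity by optical density at 650 nm; test concentration not given here.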 Conditions: higher = more signal, called active from +8 up or from −8 down.
A short description of assay [18]: E. coli acrAB mutant growth effects, primary screen, E. coli filamentation inducers, strain DRC39, OD650, 48 h (AID 1179).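 Note: screen aims at cell division blockers that make cells filament.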 The conditions noted are these: E. coli DRC39 delta-acrAB growth, higher = more signal, called active from +8 up or from −8 down.
The nature of assay [19]: RPMI8226 myeloma cell viability, profiling panel, resazurin fluorescence, basal, 24 h, PK04 Diversity Set (AID 1180).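 Note: RPMI8826 multiple myeloma cell line at 5000 cells per well; test concentration not given here.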 Conditions: higher = more signal.
The target of assay [20] is E3 ubiquitin-protein ligase XIAP (Homo sapiens) (UniProt P98170). Description: XIAP binders, primary screen, biophysical, small-molecule microarray, fluorescence 635 nm (AID 1181).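 Note: score merges 667 nm emission and signal to noise over triplicate slides.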 The conditions noted are these: small-molecule microarray binding, higher = more signal.

Activity calls are given as the source filed them. Unless noted, the rule behind the calls is not given here.

Chain of Dihydroorotate dehydrogenase (quinone), mitochondrial (Plasmodium falciparum (isolate 3D7)) (Q08210 whole entry, looked up): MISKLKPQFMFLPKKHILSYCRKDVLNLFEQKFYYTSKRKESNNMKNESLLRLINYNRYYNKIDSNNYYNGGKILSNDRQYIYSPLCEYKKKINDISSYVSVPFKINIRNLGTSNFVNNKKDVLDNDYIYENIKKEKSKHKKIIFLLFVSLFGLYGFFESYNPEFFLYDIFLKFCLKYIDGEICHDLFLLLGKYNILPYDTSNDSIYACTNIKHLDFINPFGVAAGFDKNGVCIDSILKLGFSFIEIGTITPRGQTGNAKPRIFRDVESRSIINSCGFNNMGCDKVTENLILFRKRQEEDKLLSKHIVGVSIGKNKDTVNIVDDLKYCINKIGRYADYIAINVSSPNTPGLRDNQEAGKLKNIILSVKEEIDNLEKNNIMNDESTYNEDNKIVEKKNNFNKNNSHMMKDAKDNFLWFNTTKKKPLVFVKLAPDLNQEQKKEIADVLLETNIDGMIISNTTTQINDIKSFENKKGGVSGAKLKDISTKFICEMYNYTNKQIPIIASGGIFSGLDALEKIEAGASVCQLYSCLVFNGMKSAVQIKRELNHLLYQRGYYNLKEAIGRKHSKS
Chain of E3 ubiquitin-protein ligase XIAP (Homo sapiens) (P98170 whole entry, looked up): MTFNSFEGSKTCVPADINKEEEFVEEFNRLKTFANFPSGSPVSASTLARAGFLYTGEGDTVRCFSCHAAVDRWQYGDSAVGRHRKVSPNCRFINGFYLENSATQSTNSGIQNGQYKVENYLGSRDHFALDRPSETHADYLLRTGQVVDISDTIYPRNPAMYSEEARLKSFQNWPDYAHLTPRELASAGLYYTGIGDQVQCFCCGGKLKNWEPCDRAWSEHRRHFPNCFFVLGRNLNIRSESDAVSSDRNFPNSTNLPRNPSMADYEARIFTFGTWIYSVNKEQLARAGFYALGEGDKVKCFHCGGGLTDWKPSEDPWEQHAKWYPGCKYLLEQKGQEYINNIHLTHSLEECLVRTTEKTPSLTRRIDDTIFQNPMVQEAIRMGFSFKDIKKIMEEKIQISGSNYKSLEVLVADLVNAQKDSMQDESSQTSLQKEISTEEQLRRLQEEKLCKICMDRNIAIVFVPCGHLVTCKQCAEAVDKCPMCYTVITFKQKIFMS

In the case of `CC(C)NC(=O)[C@@H]1c2ccccc2C(=O)N(C2Cc3ccccc3C2)[C@H]1c1ccc(CO)cc1`, the z-score in assay [1] is 1.54; in assay [2] it was -0.27; in [3], 1.22; in assay [4], 0.543; in assay [5], 0.982; in assay [6], 3.83. The z-score in assay [7] was 0.976 (inactive); in [8], 0.459; in assay [9], -0.096; in [10], 1.81 (inactive); in assay [11], 0.785; in [12] it was 0.0928 (inactive). The z-score in [13] was 1.16 (inactive); in assay [15], -0.0528 (inactive); in [16] it was 0.744 (inactive); in assay [17] it was 0.859 (inactive); in assay [18] it was 0.95 (inactive); in assay [19], 1.59. Further, the composite z-score in [14] is -0.427 (inactive); in [20], 0.133.
For `C=CCOC(=O)[C@H]1[C@@H]2C(=O)O[C@@H](c3ccccc3)[C@@H](c3ccccc3)N2[C@@H](c2ccc(OCCOC(=O)[C@H]3C[C@H]4C(=O)N[C@@H](CCCCNC(C)=O)C(=O)N4[C@H]3c3ccc(O)cc3)cc2)[C@]12C(=O)Nc1ccc(I)cc12`, the z-score in [1] is -0.143; in [2], -0.0346; in assay [3], -0.251; in [4] it was -2.94; in assay [5] it was -2.69; in assay [6], 1.46. Also, the z-score in [7] is 0.585 (inactive); in [8] it was -0.538; in assay [9], -1.44; in assay [10] it was 0.974 (inactive); in assay [11] it was 0.452; in assay [12] it was -0.371 (inactive). Besides, the z-score was -1.18 (inactive) in [13]; 1.14 (inactive) in assay [15]; 1.38 (inactive) in assay [16]; -1.83 (inactive) in assay [17]; -1.16 (inactive) in assay [18]; -0.745 in assay [19]. Moreover, the composite z-score was -0.325 (inactive) in assay [14] and -0.0784 in assay [20].
For `COc1ccc(-c2cc3c(c(-c4ccc(Oc5ccccc5)cc4)n2)[Si](C(C)C)(C(C)C)OC3)cn1`, the z-score in assay [1] was -0.599; in assay [2] it was -0.377; in assay [3], 0.645; in assay [4], -1.19; in assay [5] it was -1.75; in assay [6], -1.43. In addition, the z-score in assay [7] is -0.47 (inactive); in assay [8] it was -0.845; in assay [9], -0.973; in assay [10], 1.07 (inactive); in assay [11] it was -1.05; in [12] it was 1.07 (inactive). Further, the z-score in assay [13] is -0.29 (inactive); in [15] it was -0.0391 (inactive); in assay [16], 1.24 (inactive); in assay [17] it was -0.794 (inactive); in assay [18] it was -0.973 (inactive); in assay [19], -0.698. Besides, the results for the composite z-score in assay [14] and in [20] were 0.568 (inactive) and -0.0326, respectively.
With `COCCOC(=O)N1C(=O)[C@@]2(c3ccccc31)[C@H](c1ccc(O)cc1)N1[C@H](c3ccccc3)[C@H](c3ccccc3)OC(=O)[C@H]1[C@@H]2C(=O)Nc1nc2ccccc2s1`, the z-score is 0.982 in [1]; 0.267 in assay [2]; 0.818 in assay [3]; -1.49 in [4]; -2.22 in assay [5]; -3.87 in assay [6]. Also, the z-score is -1.17 (inactive) in assay [7]; -0.883 in [8]; -1.21 in assay [9]; 0.185 (inactive) in assay [10]; -0.175 in [11]; 0.183 (inactive) in assay [12]. Also, the z-score in assay [13] was -1.1 (inactive); in assay [15], 0.995 (inactive); in assay [16], 0.941 (inactive); in assay [17] it was 0.411 (inactive); in assay [18], 1.37 (inactive); in assay [19], -0.456. In addition, the composite z-score in assay [14] is 0.553 (inactive); in [20], -0.02.
As for `COc1cc(NN2C(C(O)c3ccco3)C=CC3C(=O)N(c4ccccc4)C(=O)C32)cc(OC)c1OC` (stereo not given), the z-score in [1] is -0.5; in [2], 0.117; in assay [3], -0.337; in assay [4], 0.0511; in [5], -0.307; in [6], -0.955. In addition, the z-score in assay [7] is -0.967 (inactive); in assay [8] it was 0.187; in assay [9] it was -1.31; in assay [10], -1.54 (inactive); in assay [11], -1.41; in assay [12] it was 1.58 (inactive). Further, the z-score in assay [13] is -1.68 (inactive); in [15] it was 0.711 (inactive); in assay [16], 0.178 (inactive); in assay [17], -0.225 (inactive); in assay [18] it was -1.32 (inactive); in assay [19], -1.08. Further, the composite z-score in assay [14] is -2 (inactive); in assay [20] it was -0.081.
As for `CCS[C@H]1[C@@H](C(=O)O)[C@H](c2ccc(C)cc2)N(S(=O)(=O)c2ccc(C)cc2)[C@@H]1CC`, the z-score was -0.408 in assay [1]; -0.507 in assay [2]; 1.36 in assay [3]; 0.412 in assay [4]; 0.458 in [5]; 0.922 in [6]. In addition, the z-score in assay [7] was 0.337 (inactive); in assay [8], 0.551; in assay [9], -1.88; in assay [10] it was -0.545 (inactive); in [11], 0; in assay [12] it was 0.788 (inactive). Moreover, the z-score is -0.751 (inactive) in [13]; 0.257 (inactive) in assay [15]; -0.0137 (inactive) in assay [16]; -0.419 (inactive) in assay [17]; 0.843 (inactive) in assay [18]; -0.702 in assay [19]. In addition, the values for the composite z-score in [14] and in assay [20] were -1.03 (inactive) and -0.167, respectively.
`O=C1C[C@@](C(=O)NCCN2CCOCC2)(c2ccc([N+](=O)[O-])cc2)[C@@H](c2ccc(CO)cc2)N1CC12CC3CC(CC(C3)C1)C2`: the z-score in [1] is -2.97; in [2] it was 0.0433; in [3], -3; in assay [4], -3.83; in [5] it was -4.23; in assay [6], -2.04. The z-score in [7] is -0.907 (inactive); in assay [8] it was -0.893; in [9], -0.615; in [10] it was -2.06 (inactive); in [11], -2.48; in assay [12], -11.2 (active). Besides, the z-score in [13] was -3.17 (inactive); in [15] it was 0.733 (inactive); in assay [16], 1.77 (inactive); in [17], -0.924 (inactive); in assay [18], -1.66 (inactive); in [19], -3.82. The results for the composite z-score in assay [14] and in assay [20] were -0.601 (inactive) and -0.182, respectively.
